Data on nine compounds can be found in PubChem BioAssay AID2547 (National Center for Advancing Translational Sciences (NCATS), 2010).

Structures are written as SMILES. The list shows a part of the results. Records with an inconclusive call do not appear. Calls of active or inactive are those of the source. Calls come from the whole dose curve; as a rule, active = well fitted inhibition curve with a large enough effect; inconclusive = small, poorly fitted or top-dose-only effect; inactive = flat fitted curve, though single readings scatter.
% is set by controls: 0 for no effect and ±100 for the full control effect; potency is the fitted concentration of half-maximal effect.

The nature of this assay: Secondary Assay for Inhibitors of Human Galactokinase (GALK): HEK-293 Cell Viability Assay. The following applies: HEK-293 viability, ATP luminescence (CellTiter-Glo), 24/48 h; series mostly up to 46.1 µM; activity change, negative = cytotoxicity: at the top concentration. On the procedure: NIH Molecular Libraries Probe Production Centers Network [MLPCN] NIH Chemical Genomics Center [NCGC] MLPCN Grant: R03 MH085689-01 Assay Submitter (PI): Kent Lai (University of Utah School of Medicine, 50 N Mario Capecchi Drive, Salt Lake City, UT 84132) NCGC Assay Overview Cytotoxicity of the active compounds in the GALK qHTS screen (AID 1868) was assessed using the CellTiter-Glo Luminescent Cell Viability Assay kit (Promega, USA) in the HEK-293 (ATCC) cell line. CellTiter-Glo measures the intracellular ATP present in metabolically active cells using Ultra-Glo as the luciferase to detect ATP levels. In brief, the luciferase in the buffer catalyzes the oxidation of luciferin to oxyluciferin and light which is dependent on ATP. […] Wells treated with various concentrations of cycloheximide (Sigma) and DMSO, and wells with media alone were used as positive and negative controls, respectively. […] [1] http://www.promega.com/tbs/tb288/tb288.pdf
NCGC Assay Protocol Summary: HEK-293 cells were grown in a flask up to 80% confluence. Cells were trypsinized, washed, and resuspended in MEM Eagle + 10% FBS + 1% pen-strep media at a concentration of 120 cells/uL. Five uL/well of cell solution was dispensed into a 1536-well assay plates (Greiner, solid white medium-binding plates) with Aurora Discovery BioRAPTR Flying Reagent Dispenser (FRD; Beckton-Dickenson). Cells were pre-incubated at 37 degree Celsius, 5% CO2 for four hours. Compound and control solutions (23nL) were then transferred to the assay plate using the Kalypsys 1536-pin tool. Assay plates were re- incubated at 37 degree Celsius, 5% CO2. After 24 or 48 hours, five uL of CellTiter Glo detection reagent was added. Luminescence signal was read with Perkin Elmer ViewLux plate reader after 30 min room temperature incubation.
For orientation: ATP-based viability assays read luminescence as a measure of living cells.
Take `CCS(=O)(=O)C1=NSC2=NC(=O)/C(=C\c3ccc(OS(=O)(=O)c4ccccc4)cc3)C(=N)N21`: the “activity change, negative = cytotoxicity” value is 2.94% (inactive). In the case of `O=C1CCCC2=C1[C@@]1(CCC(c3ccccc3)C1)N=C(Nc1nc3ccccc3o1)N2` (some centres undefined), the “activity change, negative = cytotoxicity” value is -26.3% (inactive). `N#Cc1c(N2CCCCC2)nc(N)c2c(N)nc(SCC(=O)O)cc12`: the “activity change, negative = cytotoxicity” value was -0.364% (inactive).

As to `Oc1c(Cl)cc(Cl)c(Cl)c1Cc1c(O)c(Cl)cc(Cl)c1Cl`, the Potency was 7.91 µM (active). On to `O=C(Nc1nnc(S(=O)(=O)N2CCOCC2)s1)c1cccc(Br)c1`, for which the “activity change, negative = cytotoxicity” value was -11% (inactive). Take `COc1cccc2cc(-c3cc(=O)oc4cc(C)c(O)cc34)oc12`: the “activity change, negative = cytotoxicity” value is 3.01% (inactive). Turning to `N#C/C(=C(/O)Cc1cccc2ccccc12)c1nc2ccccc2s1`, the “activity change, negative = cytotoxicity” value is -2.32% (inactive). On the same count and under the same terms, the result for `O=C1Nc2ccc([N+](=O)[O-])cc2C1=Nc1cccc(CO)c1` reads -8.73% (inactive). `CCOC(=O)c1c(C)[nH]c2c1-c1ccccc1C(=O)C2=O`: the Potency is 11.2 µM (active).
